The results in this text go back to PubChem BioAssay.

Experiment [1] is described as follows: small molecules captured by biotinylated probe aFSTL3 – biochemical, small-molecule microarray, fluorescence 635/667, stem cell growth factor project, primary screen (AID 1064).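 Also: measures binding of the biotinylated anti-FSTL3 antibody to printed compounds.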 Conditions: higher = more signal.
Experiment [2] can be described thus: binders from COS7 lysate, DM2A8 probe, primary screen, torsin A project, cell lysate, small-molecule microarray, fluorescence 635/667 (AID 1065). The conditions noted are these: higher = more signal, COS7 lysate expressing mutant human TOR1A.
Experiment [3] is described as follows: small molecules captured by biotinylated probe aFGF2 – biochemical, small-molecule microarray, fluorescence 635/667, stem cell growth factor project, primary screen (AID 1067).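 Also: measures binding of biotinylated aFGF2 protein to printed compounds on slides; z-score merges feature fluorescence and signal-to-noise across triplicate slides.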 Conditions: higher = more signal.
Experiment [4] is described as follows: small molecules captured by biotinylated probe aFGF10 – biochemical, small-molecule microarray, fluorescence 635/667, stem cell growth factor project, primary screen (AID 1071).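 Also: score merges 667 nm spot intensity and signal to noise from triplicate slides.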 The conditions noted are these: higher = more signal.
Experiment [5] addresses Neurogenic locus notch homolog protein 2 (Homo sapiens) (UniProt Q04721). The experiment in a line: small molecules binding Notch2 protein – biochemical, small-molecule microarray, 635 nm fluorescence, stem cell growth factors, primary screen (AID 1073). Conditions: higher = more signal.
The target of experiment [6] is Pro-neuregulin-1, membrane-bound isoform (Homo sapiens) (UniProt Q02297). Briefly: small molecules binding neuregulin-1 protein – biochemical, small-molecule microarray, fluorescence 635/667, psychiatric disease protein project, primary screen (AID 1075).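 Also: score combines 667 nm spot fluorescence with signal to noise.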 The conditions noted are these: NRG1 binding, 635 nm fluorescence, higher = more signal.
Experiment [7] relates to Neuregulin-1 EGF-like domain. The experiment in a line: small molecules binding NRG1 EGF domain – biochemical, small-molecule microarray, 635 nm fluorescence, primary screen (AID 1081).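 Also: binding of the protein to compounds printed on small-molecule microarray slides.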 The conditions noted are these: higher = more signal.
Experiment [8] in a line: FRG1 expression reporter modulators in myotubes – cell-based, C2C12 myotubes, firefly/Renilla luciferase, luminescence, FRG1 inhibition for FSHD, primary screen (AID 1084). Conditions: FRG1 promoter luciferase, higher = more signal, called active from +8 up or from −8 down.
Experiment [9] is described as follows: small molecules captured by biotinylated probe aFST – biochemical, small-molecule microarray, fluorescence 635/667, stem cell growth factor project, primary screen (AID 1086).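 Also: score merges 667 nm fluorescence with signal-to-noise of each printed compound spot.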 Conditions: higher = more signal.
Experiment [10] is described as follows: binders of probe aHhip on microarray, primary screen, stem cell growth factor project, biochemical, small-molecule microarray, fluorescence 635/667 (AID 1087).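 Also: score merges spot fluorescence at 667nm with spot signal to noise ratio.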 Conditions: higher = more signal.
The test system of experiment [11] is PRMT1 (protein arginine N-methyltransferase 1). Briefly: small molecules binding arginine methyltransferase PRMT1 – biochemical, small-molecule microarray, 635 nm fluorescence, primary screen (AID 1088).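 Also: binding of Prmt1 protein to compounds spotted on small-molecule microarray slides.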 The conditions noted are these: higher = more signal.
A short description of experiment [12]: growth effects on S. cerevisiae YJM789 – YJM789 clinical isolate, OD600, 24 h, basal, primary screen (AID 1089).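 Also: growth of clinical yeast isolate S. cerevisiae YJM 789 seeded 1000 cells per well; test concentration not given here.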 The conditions noted are these: higher = more signal, called active from +8 up or from −8 down.
Experiment [13] is described as follows: S. pombe growth modifiers, basal conditions – strain 972, OD600, 24 h, no modulator, primary screen (AID 1090).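 Also: basal condition with compound alone and no growth modifier present; test concentration not given here.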 The conditions noted are these: S. pombe 972 growth, higher = more signal, called active from +8 up or from −8 down.
Experiment [14] in a line: budding yeast growth modifiers under rapamycin – strain BY4716, OD600, 96 h, primary screen (AID 1091). Also: test concentration not given here. The conditions noted are these: S. cerevisiae BY4716 + rapamycin, higher = more signal, called active from +8 up or from −8 down.
In experiment [15] the target is Torsin-1A-interacting protein 2 (Homo sapiens) (UniProt Q8NFQ8). The experiment in a line: small molecules binding lysate-expressed LULL1 – cell lysate, human LULL1 lysate, 635/667 nm fluorescence, primary screen (AID 1092).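 Also: probe is lysate of COS7 cells overexpressing human LULL1; score merges per-feature 667 nm fluorescence with signal-to-noise.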 The conditions noted are these: small-molecule microarray, hLULL1 lysate binding, 635 nm fluorescence; higher = more signal.
The nature of experiment [16]: optical density change of DRC41 E. coli – strain DRC41, OD650, 24 h, E. coli filamentation project, primary screen (AID 1093).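 Also: MC1000 strain lacking acrAB efflux and sulA so SOS filamentation is blocked; test concentration not given here.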 Conditions: E. coli DRC41 growth, higher = more signal, called active from +8 up or from −8 down.
The nature of experiment [17]: probe aLefty2 binding to arrayed compounds – biochemical, biotinylated probe, 635/667 nm fluorescence, primary screen (AID 1094).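 Also: score merges spot fluorescence near 667 nm with spot signal-to-noise ratio.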 Conditions: small-molecule microarray, higher = more signal.
Experiment [18] has as its system Noggin (protein binding on small-molecule microarray). Briefly: small molecules binding Noggin protein – biochemical, 635/667 nm fluorescence, primary screen (AID 1095).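 Also: score merges 667 nm feature fluorescence with signal to noise over triplicate slides.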 The conditions noted are these: 635 nm fluorescence, higher = more signal.
For experiment [19], the target named is Neurogenic locus notch homolog protein 3 (Homo sapiens) (UniProt Q9UM47). Briefly: small molecules binding NOTCH3 protein – biochemical, 635/667 nm fluorescence, primary screen (AID 1096). The conditions noted are these: small-molecule microarray, 635 nm fluorescence, higher = more signal.
Experiment [20] is described as follows: probe aEGFR binding to arrayed compounds – biochemical, biotinylated probe, 635/667 nm fluorescence, primary screen (AID 1097).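 Also: probe is a biotinylated anti-EGFR antibody binding compounds printed on slides; score combines fluorescence near 667 nm and signal to noise of each spot.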 Conditions: small-molecule microarray, higher = more signal.

Activity calls are given as the source filed them.

Sequence of Neurogenic locus notch homolog protein 3 (Homo sapiens) (Q9UM47 whole entry, looked up): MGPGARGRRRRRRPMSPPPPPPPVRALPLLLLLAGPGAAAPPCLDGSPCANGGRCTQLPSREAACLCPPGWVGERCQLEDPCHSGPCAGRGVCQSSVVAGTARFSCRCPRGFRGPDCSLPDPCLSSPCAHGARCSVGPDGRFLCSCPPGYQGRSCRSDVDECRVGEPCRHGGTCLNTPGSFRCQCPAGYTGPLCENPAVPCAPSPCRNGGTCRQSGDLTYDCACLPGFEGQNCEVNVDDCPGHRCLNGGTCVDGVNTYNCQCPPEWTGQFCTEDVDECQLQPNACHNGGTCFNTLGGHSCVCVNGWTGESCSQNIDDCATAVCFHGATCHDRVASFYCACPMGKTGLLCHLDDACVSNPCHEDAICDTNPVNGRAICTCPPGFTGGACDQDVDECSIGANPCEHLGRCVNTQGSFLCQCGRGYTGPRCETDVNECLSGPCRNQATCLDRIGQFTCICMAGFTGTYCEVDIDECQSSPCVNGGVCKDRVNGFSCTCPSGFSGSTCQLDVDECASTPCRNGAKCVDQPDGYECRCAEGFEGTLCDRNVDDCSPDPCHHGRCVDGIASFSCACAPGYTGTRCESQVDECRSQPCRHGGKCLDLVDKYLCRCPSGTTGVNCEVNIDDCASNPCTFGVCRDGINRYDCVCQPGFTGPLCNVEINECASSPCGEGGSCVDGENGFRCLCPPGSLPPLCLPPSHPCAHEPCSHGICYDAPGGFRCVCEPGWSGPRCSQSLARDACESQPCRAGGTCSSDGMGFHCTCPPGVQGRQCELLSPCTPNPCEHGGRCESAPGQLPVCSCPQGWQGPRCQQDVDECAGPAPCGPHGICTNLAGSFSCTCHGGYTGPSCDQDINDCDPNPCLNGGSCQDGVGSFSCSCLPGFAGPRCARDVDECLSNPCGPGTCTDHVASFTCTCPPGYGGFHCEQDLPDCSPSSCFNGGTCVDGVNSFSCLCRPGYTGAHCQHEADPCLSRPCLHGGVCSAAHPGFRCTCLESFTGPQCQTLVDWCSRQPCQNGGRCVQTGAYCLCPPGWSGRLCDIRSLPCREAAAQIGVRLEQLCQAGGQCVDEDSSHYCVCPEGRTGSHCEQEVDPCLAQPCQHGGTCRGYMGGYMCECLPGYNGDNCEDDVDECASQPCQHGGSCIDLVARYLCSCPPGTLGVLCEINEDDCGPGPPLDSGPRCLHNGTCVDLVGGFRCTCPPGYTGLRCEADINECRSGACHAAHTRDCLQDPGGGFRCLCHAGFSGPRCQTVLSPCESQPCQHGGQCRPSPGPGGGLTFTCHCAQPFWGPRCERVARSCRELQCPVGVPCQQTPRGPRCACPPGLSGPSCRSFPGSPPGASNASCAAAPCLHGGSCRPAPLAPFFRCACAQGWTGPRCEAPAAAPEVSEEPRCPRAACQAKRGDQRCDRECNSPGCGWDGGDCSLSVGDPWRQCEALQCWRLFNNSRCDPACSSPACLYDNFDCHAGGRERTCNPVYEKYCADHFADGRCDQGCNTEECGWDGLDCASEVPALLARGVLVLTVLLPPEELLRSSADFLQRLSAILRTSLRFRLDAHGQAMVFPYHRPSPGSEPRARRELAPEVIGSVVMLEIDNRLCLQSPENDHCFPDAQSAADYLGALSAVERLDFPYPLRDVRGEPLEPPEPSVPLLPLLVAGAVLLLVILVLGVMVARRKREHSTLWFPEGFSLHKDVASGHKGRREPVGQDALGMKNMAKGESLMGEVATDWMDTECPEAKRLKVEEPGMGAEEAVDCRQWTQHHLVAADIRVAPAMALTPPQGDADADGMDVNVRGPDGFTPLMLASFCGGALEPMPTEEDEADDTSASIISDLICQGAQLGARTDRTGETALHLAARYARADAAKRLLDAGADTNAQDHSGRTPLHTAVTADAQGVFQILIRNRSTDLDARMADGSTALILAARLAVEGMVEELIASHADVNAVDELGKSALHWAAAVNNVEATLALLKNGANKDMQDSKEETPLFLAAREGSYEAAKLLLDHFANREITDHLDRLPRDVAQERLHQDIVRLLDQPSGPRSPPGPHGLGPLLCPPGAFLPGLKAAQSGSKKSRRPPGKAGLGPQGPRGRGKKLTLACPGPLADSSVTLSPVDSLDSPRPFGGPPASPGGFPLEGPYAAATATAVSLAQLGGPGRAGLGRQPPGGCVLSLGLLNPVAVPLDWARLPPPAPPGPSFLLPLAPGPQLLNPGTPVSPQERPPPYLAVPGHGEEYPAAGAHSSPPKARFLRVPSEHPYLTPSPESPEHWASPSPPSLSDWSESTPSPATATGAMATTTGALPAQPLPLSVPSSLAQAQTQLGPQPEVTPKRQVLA
Sequence of Pro-neuregulin-1, membrane-bound isoform (Homo sapiens) (Q02297 whole entry, looked up, the tested form may be a part, canonical isoform): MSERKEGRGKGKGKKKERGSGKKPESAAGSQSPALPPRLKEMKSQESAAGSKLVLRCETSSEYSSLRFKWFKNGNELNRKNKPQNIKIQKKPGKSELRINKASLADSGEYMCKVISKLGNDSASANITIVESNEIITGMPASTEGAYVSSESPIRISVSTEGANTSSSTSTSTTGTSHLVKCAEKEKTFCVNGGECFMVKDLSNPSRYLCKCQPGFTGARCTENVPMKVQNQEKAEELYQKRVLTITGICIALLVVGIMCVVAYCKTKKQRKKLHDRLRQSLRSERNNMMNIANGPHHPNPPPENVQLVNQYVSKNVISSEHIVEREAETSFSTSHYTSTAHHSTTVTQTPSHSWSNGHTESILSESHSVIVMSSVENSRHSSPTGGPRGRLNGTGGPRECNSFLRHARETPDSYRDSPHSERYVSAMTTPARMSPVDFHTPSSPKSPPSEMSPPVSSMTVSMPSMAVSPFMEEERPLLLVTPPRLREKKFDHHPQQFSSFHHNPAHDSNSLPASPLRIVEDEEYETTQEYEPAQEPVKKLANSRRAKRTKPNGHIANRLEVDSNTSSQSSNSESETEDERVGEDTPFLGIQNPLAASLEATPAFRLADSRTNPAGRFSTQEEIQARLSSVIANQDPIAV
Sequence of Torsin-1A-interacting protein 2 (Homo sapiens) (Q8NFQ8 whole entry, looked up): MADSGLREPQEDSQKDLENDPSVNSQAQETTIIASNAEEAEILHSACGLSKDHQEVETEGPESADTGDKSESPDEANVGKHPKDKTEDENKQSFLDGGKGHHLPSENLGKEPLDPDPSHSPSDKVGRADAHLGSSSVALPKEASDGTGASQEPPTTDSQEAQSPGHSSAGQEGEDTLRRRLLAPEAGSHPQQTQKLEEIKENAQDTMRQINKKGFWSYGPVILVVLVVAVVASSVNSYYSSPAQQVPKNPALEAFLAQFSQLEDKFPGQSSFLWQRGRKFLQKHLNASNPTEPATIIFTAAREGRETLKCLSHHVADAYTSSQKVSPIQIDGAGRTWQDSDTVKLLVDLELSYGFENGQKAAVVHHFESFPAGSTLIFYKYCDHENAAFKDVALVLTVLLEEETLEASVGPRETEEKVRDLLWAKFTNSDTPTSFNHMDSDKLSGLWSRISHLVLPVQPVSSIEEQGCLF

On to `CN1C(=O)C2C=CC(C(O)C#Cc3ccccc3)N(N3CCCCC3)C2C1=O` (stereo not given), for which the composite z-score in experiment [1] is 0.819; in experiment [2] it was 1.34; in [3] it was 0.454; in [4], 0.762; in experiment [5], 1.44; in experiment [6] it was 1.19. In addition, the composite z-score in experiment [7] is 1.19; in experiment [9], 1.16; in experiment [10] it was -0.0655; in [11], 0.436; in [15], 0.58; in [17], 0.529. In addition, the values for the composite z-score in experiment [18], in experiment [19] and in experiment [20] were -0.287, 0.964 and 0.647, respectively. For the same compound, the z-score in experiment [8] was -0.995 (inactive); in experiment [12], 0.54 (inactive); in experiment [13] it was -0.126 (inactive); in experiment [14], -0.296 (inactive); in experiment [16], 0.0497 (inactive).

In the case of `C=CCC(OC(C)=O)[C@@H]1[C@@H](N(Cc2cccc3ccccc23)C(=O)c2ccc(-c3ccccc3)cc2)c2cc(OCCCO)ccc2N1C(=O)c1ccc2ccccc2c1` (stereo not given in full), the composite z-score in experiment [1] was -0.484; in experiment [2] it was 0.306; in experiment [3] it was -0.0647; in experiment [4], -0.0203; in experiment [5], 0.104; in experiment [6], 0.148. Besides, the composite z-score in experiment [7] is 0.0031; in experiment [9], 0.131; in experiment [10], 0.0722; in experiment [11], 0.833; in [15] it was 1.76; in [17] it was -0.0174. Besides, the composite z-score in experiment [18] is 0.251; in [19] it was 0.643; in experiment [20], -0.0578. Further, the z-score in experiment [8] was -0.0039 (inactive); in experiment [12], -0.226 (inactive); in experiment [13], 0.435 (inactive); in experiment [14] it was 0.009 (inactive); in [16] it was -0.601 (inactive).

On to `COC(=O)[C@@]1(Cc2ccc(OC)cc2)[C@@H]2C(=CC(=O)[C@H]2CC(=O)C(=O)N2CCCC2)CN1C(=O)c1ccccc1`, for which the composite z-score in experiment [1] was 0.156; in experiment [2], -0.601; in experiment [3], -0.0124; in experiment [4], 0.224; in experiment [5] it was 1.6; in experiment [6], 1.02. Moreover, the composite z-score in [7] was 1.25; in experiment [9] it was 1.1; in [10], 1.41; in experiment [11] it was -1.55; in [15] it was 2.99; in experiment [17], 0.336. The composite z-score in [18] was determined as 0.0255; in experiment [19] it was 0.735; in experiment [20], 0.386. Moreover, the z-score in experiment [8] is 2.91 (inactive); in experiment [12], 0.201 (inactive); in [13], 0.097 (inactive); in [14], 0.176 (inactive); in [16], 0.355 (inactive).

In the case of `C=CCNC(=O)[C@H]1[C@@H]2C(=O)O[C@@H](c3ccccc3)[C@@H](c3ccccc3)N2[C@@H](c2ccccc2OCCO)[C@]12C(=O)Nc1ccc(C#CCC(C(=O)OC)C(=O)OC)cc12`, the composite z-score worked out at 0.0775 in [1]; 0.44 in [2]; 0.0468 in experiment [3]; 0.423 in experiment [4]; 1.53 in experiment [5]; 1.46 in experiment [6]. Besides, the composite z-score was 1.34 in experiment [7]; 1.08 in experiment [9]; 0.409 in experiment [10]; 1.32 in [11]; 3.25 in experiment [15]; 0.65 in experiment [17]. Besides, the composite z-score in [18] is 0.897; in experiment [19], 1.05; in experiment [20] it was 0.486. The z-score in [8] is -0.616 (inactive); in experiment [12] it was 1.93 (inactive); in experiment [13], 2 (inactive); in [14] it was 5.92 (inactive); in experiment [16] it was 0.587 (inactive).

On to `C[C@@]1([C@@H](NC(=O)c2ccc(-c3ccccc3)cc2)c2ccc(Cl)cc2)C[C@H]1C1CCCCC1`, for which the composite z-score in [1] came to 0.512; in [2] it was 0.903; in [3], 0.276; in [4], 0.473; in [5] it was 1.43; in [6], 1.86. Also, the composite z-score in experiment [7] amounted to 0.883; in experiment [9], 0.893; in experiment [10] it was 0.133; in experiment [11], 0.497; in [15], 2.54; in experiment [17], 0.101. Besides, the values for the composite z-score in experiment [18], in experiment [19] and in experiment [20] were 0.118, 0.73 and 0.302, respectively. The z-score was -0.203 (inactive) in experiment [8]; 0.823 (inactive) in experiment [12]; -3.48 (inactive) in experiment [13]; 1.6 (inactive) in [14]; -0.586 (inactive) in experiment [16].
